DT40 TDP1 no CPT: qHTS for Inhibitors of human tyrosyl-DNA phosphodiesterase 1 (TDP1): qHTS in cells in absence of CPT. DT40 Tdp1-/- hTDP1 cells, no CPT, ATP luminescence, 48 h. AID 686978, 2013. Potency, µM (top dose mostly 46.2 µM), usual class: inhibitors. 15% of 420,000 active; also: nearly all actives have a fitted effect of over 55% in size
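Seeded 400 DT40-hTDP1 cells/well (vehicle DMSO, no 20 nM CPT); pinned compounds; ≥48 hr at 37 °C; CellTiter-Glo luminescence as viability measure.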
IL-1B inflam inh: qHTS for Inhibitors of Inflammasome Signaling: IL-1-beta AlphaLISA Primary Screen; THP-1 LPS/ATP IL-1B secretion, AlphaLISA, 16 h; active compounds read low; activity change, % at 57.5 µM; 4.7% of 360,000 active; AID 743279, 2014; in the data active = activity change below about -50%; inconclusive = mostly about -30% to -49%
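THP-1 cells pretreated 1 hr with compounds (up to 57.5 uM final), then stimulated with LPS (250 ng/mL final) plus ATP (1.25 mM final); secreted IL-1B measured by AlphaLISA after 16 hr, decreased signal indicating inhibition.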
LDHA block: qHTS assay for inhibitors of human lactate dehydrogenase. L-lactate dehydrogenase A chain (Homo sapiens), P00338. purified LDHA, NADH/diaphorase-resazurin fluorescence; active compounds read low. activity change, % (values are at about 110 or 230 µM). 0.15% of 480,000 active. AID 1347041, 2019; in the data active = activity change below about -30%; inconclusive = mostly about -25% to -30%
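Enzyme activity of human lactate dehydrogenase 5 (2 nM; 0.06 mM NADH, 0.2 mM pyruvate, 5 min, RT) is measured via a resazurin/diaphorase fluorescence readout of residual NADH.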
RORg inh: qHTS for inhibitors of ROR gamma transcriptional activity | Drosophila S2 Gal4-RORgamma UAS-luciferase reporter, 20 h | AID 2551, 2010 | 5.4% of 310,000 active | Potency, µM (highest dose often 53.6 µM), usual class: inhibitors | Nuclear receptor ROR-gamma (Mus musculus), P51450; also: nearly all actives have a fitted effect of over 60% in size
Target sequence (P51450 whole entry, looked up, the tested form may be a part): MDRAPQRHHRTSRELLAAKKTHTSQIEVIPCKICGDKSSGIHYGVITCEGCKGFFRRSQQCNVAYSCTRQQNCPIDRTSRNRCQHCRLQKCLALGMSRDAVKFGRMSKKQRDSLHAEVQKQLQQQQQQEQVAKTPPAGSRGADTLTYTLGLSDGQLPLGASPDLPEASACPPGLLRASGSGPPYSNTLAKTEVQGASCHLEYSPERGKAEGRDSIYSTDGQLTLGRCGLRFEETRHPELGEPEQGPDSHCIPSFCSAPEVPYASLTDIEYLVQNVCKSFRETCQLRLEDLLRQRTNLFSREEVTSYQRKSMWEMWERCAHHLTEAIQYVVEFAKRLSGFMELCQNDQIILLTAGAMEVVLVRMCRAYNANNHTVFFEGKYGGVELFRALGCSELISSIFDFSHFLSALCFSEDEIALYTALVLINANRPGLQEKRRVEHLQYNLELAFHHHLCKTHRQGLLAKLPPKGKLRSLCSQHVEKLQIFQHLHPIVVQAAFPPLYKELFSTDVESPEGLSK
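ROR gamma transcriptional activity was tracked as Gal4-UAS luciferase output in stably transfected Drosophila Schneider cells, with compound added 1 hr before 700 uM copper sulfate induction and a 20 hr ambient-temperature incubation.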
TDP1 cell CPT: qHTS for Inhibitors of human tyrosyl-DNA phosphodiesterase 1 (TDP1): qHTS in cells in presence of CPT; AID 686979, 2013; Potency, µM (highest dose often 46.2 µM), actives largely listed as inhibitors; chicken DT40 Tdp1-/-;hTDP1 cells + 20 nM CPT, ATP luminescence, 48 h; 12% of 420,000 active; also: nearly all actives have a fitted effect of over 55% in size
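Chicken DT40 Tdp1-/- cells complemented with human TDP1, 400 cells/well, exposed to compounds plus 20 nM camptothecin for at least 48 h at 37 C; viability read as ATP content by CellTiter-Glo luminescence.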
VP16 counter: VP16 counterscreen qHTS for inhibitors of ROR gamma transcriptional activity | Potency, µM (series often up to 53.6 µM), usual class: inhibitors | Drosophila S2 Gal4-VP16 UAS-luciferase, luminescence, 20 h | 3.5% of 310,000 active | AID 2546, 2010;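 also: Gal4-VP16 expression switched on by copper sulfate through the metallothionein promoter; nearly all actives have a fitted effect of over 50% in size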
Hits are given with their value; 0 = inactive; ? = inconclusive; - = not tested or not shown; ! = not active in a repeat; [ ] = remark or other dose. This is a sample that favours compounds with a hit; in the whole collection about 18% have one here. Unless noted, calls follow the shape of the dose curve; as a rule, active = well fitted curve in the direction sought with a large enough effect; inconclusive = small, poorly fitted or top-dose-only effect, or another doubt; inactive = no such curve, though single readings can be large; an effect the other way counts as inactive or inconclusive.

SMILES	DT40 TDP1 no CPT	IL-1B inflam inh	LDHA block	RORg inh	TDP1 cell CPT	VP16 counter
O=c1c2ccccc2nc(-c2ccc(-c3ccccc3)cc2)n1-c1ccncc1	21µM	0	0	0	?	0
CCOC(=O)CC(SP(=S)(OC)OC)C(=O)OCC (stereo unspecified)	4.33µM!	-	-	0	0.0217µM!	0
O=C(CN1CC=C(c2ccccc2)CC1)NC(=O)NCc1ccccc1	?	0	0	0	?	0
CN1C(=O)COc2c(C(=O)N[C@@H]3CN4CCC3CC4)cc(Cl)cc21	0	-	-	0	0	0
CN=C=O	-	-	-	0	-	0
Cc1ccc(-c2nc(S(=O)(=O)c3ccccc3)c(SCC(=O)NC3CCCCC3)o2)cc1	?	-	0	-	13µM	-
O=[N+]([O-])c1ccccc1-c1cc(-c2ccccc2)cc(-c2ccccc2)[n+]1Cc1ccccc1Cl	0.73µM	0	0	-	0.65µM	-
COC(=O)C1=C(c2ccc(F)cc2OCc2ccccc2)C[C@@H]2CC[C@H]1N2C(=O)NCCc1ccc(F)cc1	21µM	?	0	-	?	-
O=C(c1ccccc1)C1CCCN(Cc2nc(-c3cnccn3)no2)C1 (stereo unspecified)	0	0	0	0	0	0
Cn1c(=O)oc2cc(S(=O)(=O)N3CCC(C(=O)N4CC=C(c5ccccc5)CC4)CC3)ccc21	11.6µM	0	0	0	23.1µM	0
C[C@@H]1CC[C@H]2[C@@H](C)C(=O)O[C@@H]3O[C@@]4(C)CC[C@@H]1[C@]32OO4	4.11µM	0	0	0	0.651µM	0
COc1ccc2nc(-c3ccc(CN4CCC(n5c(=O)[nH]c6ccccc65)CC4)cc3)c(-c3ccccc3)nc2c1	14.6µM	-60.6	0	-	18.4µM	-
NC(=O)CN1CCCC1=O	2.91µM!	0	0	0	0	0
CCN(C[C@H]1N[C@@](CC)(C(=O)OC)[C@H]2C(=O)N(Cc3ccccc3)C(=O)[C@@H]12)S(=O)(=O)c1ccc(OC)cc1	?	0	0	-	23µM	-
Cc1ccc(-c2nc3ccccc3c(=O)n2-c2ccncc2)cc1	?	0	0	0	0	0
CC(C)C1c2cccn2-c2ccccc2CN1C(=O)Nc1ccccc1F (stereo unspecified)	-	-	0	-	-	-
Cc1ccc(-c2nc3ncccc3o2)cc1NC(=O)c1cccc(OCC(C)C)c1	?	-	0	-	0	-
Cc1ccc(NC(=O)C2C3CCCC2C3c2ccccc2)c(C)c1 (stereo unspecified)	23.1µM	0	0	0[10 µM]	?	0
O=C(c1cnccn1)N1CCC2(CC1)CN(Cc1ccncc1)C2	0	-	-	0	0	0
Nc1c(C(=O)NCc2ccco2)c2nc3ccccc3nc2n1Cc1ccccc1	26µM	?	0	?	16µM	0
Cn1cc(C(=O)Nc2ccncc2)c2ccccc21	-	-	0	-	-	-
COc1ccc(CNCCc2c[nH]c3ccccc23)c(OC)c1C	7.31µM	-	0	0	5.8µM	0
CCCCc1ccc2[nH]c(C)c(CCN)c2c1	-	-	0	-	-	-
O=C(c1ccco1)N1CCN(C(=O)c2ccc(COc3ccc(Cl)cc3Cl)o2)CC1	?	0	0	-	26µM	-
c1ccc(C(OCCN2CCNCC2)c2ccccc2)cc1	0	0	0	0	0	0
SMILES	DT40 TDP1 no CPT	IL-1B inflam inh	LDHA block	RORg inh	TDP1 cell CPT	VP16 counter
O=C1NO[C@H]2[C@@H]1CN[C@@H]2C(=O)O	-	-	-	0	-	0
CCCC[N+]12CCC(CC1)C(=C(c1ccccc1)c1ccccc1)C2	4.11µM	0	-106.3	?	4.61µM	?
OC(Cn1c2ccccc2c2ccccc21)C[n+]1cccc2ccccc21 (stereo unspecified)	16µM	-68	0	0	18µM	0
Brc1ccc2[nH]cc(/C=N/N3CCCCC3)c2c1	15µM	-65	0	0	?	0
COc1ccc(C2CN(C)CC2C(=O)c2ccc(F)cc2)cc1Cl (stereo unspecified)	21µM	-58	0	0	0	0
CCOc1ccc(CN(CCc2ccc3c(c2)OCO3)Cc2ccc(CC)cc2)cc1	?	-	0	-	?	-
Cc1ccc(-n2nc(C)c3c2NC(=O)CSC3c2ccc(O)cc2)cc1Cl (stereo unspecified)	?	-	0	-	0	-
O=[N+]([O-])c1ccc(NCCCN2CCOCC2)nc1	0	0	0	0	0	0
C[C@@H]1OC(OC2C(OC3CC[C@@]4(C)C5CC=C6C7CC(C)(C)CC[C@@]7(C(=O)O)CCC6(C)C5(C)CCC4[C@]3(C)CO)OCC(O)C2O)C(O)C(O)C1O (stereo partly specified)	16µM	-	-	0	?	0
O=C1NO[C@@H]2CN[C@@H](C(=O)O)[C@H]12	-	-	-	0	-	0
Cc1[nH]c2ccc(OC(F)(F)F)cc2c1CCNCc1cccc([N+](=O)[O-])c1	13µM	-94.8	0	0	?	0
COc1cccc(C(=O)C2CCCN(Cc3ccon3)C2)c1 (stereo unspecified)	0	0	0	0	0	0
C/C(=C\[C@@H](N)C(=O)O)CP(=O)(O)O	0	-	-	0	0	0
c1ccc2c(N3CCNCC3)nsc2c1	13µM	-54	0	0	10µM	0
CCOC(=O)C(O)(c1ccc(NC(=O)Oc2ccccc2)cc1)C(F)(F)F (stereo unspecified)	?	0	0	0	0	0
O=C(Nc1cccc(F)c1)N1CC2(CCNCC2)C1	8.2µM	-	-	0	8.2µM	0
ClC=C(Cl)Cl	0	-	-	0	0	0
N#Cc1c(N)nc2c(c1-c1ccc(OCc3ccc(F)cc3)cc1)c(=O)nc1sccn12	-	-	0	-	-	-
CCOC(=O)[C@]12Cc3cc(OC)ccc3[C@H]1N(Cc1ccccc1)C(=O)c1ccccc12	11.2µM	0	0	-	?	-
Cn1c(C(=O)N2CCN(c3nc4ccccc4s3)CC2)cc2sccc21	?	0	0	0	23µM	0
CNC(=O)c1ccc(NC(=O)COC(=O)c2cn(C)c3ccccc23)cc1	-	-	0	-	-	-
COC(=O)C1=Nc2ccccc2/C1=C\c1c(O)n(-c2ccc(Br)cc2)c(=O)[nH]c1=O	?	?	-67.1	?	?	?
CCOc1ccc(CN(CCc2ccc3c(c2)OCO3)Cc2cc(OC)ccc2O)cc1	18µM	-	0	-	?	-
COc1ccc(N2C(=O)NC(=O)/C(=C/c3ccc([N+](=O)[O-])s3)C2=O)cc1	6.51µM	0	0	0	14.6µM	0
CC1(C)C(O)CC(O)[C@]2(C)C1CC(=O)[C@]1(C)C2CC[C@@]2(C)C(c3ccoc3)OC(=O)C3OC321 (stereo partly specified)	0	-	-	0	?	0

Bioassay records: PubChem BioAssay, National Center for Advancing Translational Sciences (NCATS)
